101 compounds from PubChem BioAssay AID1851 (National Center for Advancing Translational Sciences (NCATS), 2009) can be followed below.

Several values for one entry are separate records, joined by “and”; a condition that tells them apart may be missing. Identical values can stand only once. In all, about 16,000 compounds went through this assay and about 2,600 (16%) were called active. Inconclusive results (about 20%) are left out. Calls come from the whole dose curve; as a rule, active = well fitted curve in the direction sought with a large enough effect; inconclusive = small, poorly fitted or top-dose-only effect, or effect the other way; inactive = no such curve, though single readings can be large or run the other way. A selection follows.
% is set by controls: 0 for no effect and ±100 for the full control effect.

Cytochrome P450 2D6 (Homo sapiens), sequence (P10635 whole entry, looked up): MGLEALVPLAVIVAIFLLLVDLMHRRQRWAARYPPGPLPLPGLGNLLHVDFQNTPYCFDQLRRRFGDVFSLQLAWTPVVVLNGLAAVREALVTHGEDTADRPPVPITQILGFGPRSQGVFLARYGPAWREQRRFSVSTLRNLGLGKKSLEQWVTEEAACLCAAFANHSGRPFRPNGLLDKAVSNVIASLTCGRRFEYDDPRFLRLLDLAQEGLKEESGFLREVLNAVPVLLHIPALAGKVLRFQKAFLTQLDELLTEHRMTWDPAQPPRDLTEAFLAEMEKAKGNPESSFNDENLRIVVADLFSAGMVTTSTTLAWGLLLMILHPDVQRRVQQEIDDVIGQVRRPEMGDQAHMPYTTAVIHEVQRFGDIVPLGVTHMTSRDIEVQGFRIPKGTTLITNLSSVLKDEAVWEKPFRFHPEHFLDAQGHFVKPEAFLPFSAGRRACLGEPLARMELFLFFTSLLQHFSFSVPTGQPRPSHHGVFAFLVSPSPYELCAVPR

This assay has as its target Cytochrome P450 2D6 (Homo sapiens) (UniProt P10635). The experiment in a line: Cytochrome panel assay with activity outcomes. The following applies: recombinant CYP, pro-luciferin dealkylation, luminescence, p450-cyp2d6; series mostly up to 57.1 µM.
As for `O=C1OCc2cccc3cccc1c23`, the AC50 entry was “inactive”.
The same measure, in the same setting: to `CC(=O)OC[C@H]1O[C@@H](O/N=C(\C)CCN2CCc3nc(-c4ccccc4)c(-c4ccccc4)cc3C2)[C@H](OC(C)=O)[C@@H](OC(C)=O)[C@H]1OC(C)=O` belongs 3.16 µM (active).
In the case of `CCCCCCCCCCCCCCSCC(=O)O`, the AC50 entry was “inactive”.
Still for that read-out and setting: then `Cc1ccc(SCC(=O)NNC(=O)C2CCCCC2)cc1`, with “inactive”; and `CCn1c(SCC(=O)Nc2nc3ccc(C)cc3s2)nc2c(c1=O)SC(C)C2` (stereo unspecified), with “inactive”; and `COc1ccc(-c2cc(C(F)(F)F)nc(N3CCOCC3)n2)cc1OC`, with “inactive”.
For `Cc1ccc(-c2cccc(OC(=O)c3ccccc3F)c2)cc1`, the AC50 entry is “inactive”.
On to `O=C(NCC1CCCO1)C(c1cccnc1)N(C(=O)Cc1cccs1)c1cccnc1` (stereo unspecified), for which the AC50 result was “inactive”.
As for `Cn1c(=O)cnc2cnc(Nc3ccccc3)nc21`, the AC50 entry is “inactive”.
Still for that read-out and setting: then `O=C(Cc1cccc2ccccc12)N/N=C/c1ccc(Sc2nc3ccccc3s2)o1`, with “inactive”; and `COc1ccccc1CN1CC2(CCN(C(=O)c3cnccn3)CC2)C1`, with “inactive”; and `COC(=O)C1=C(NC(=O)c2cccs2)CCS1`, with “inactive”.
Still for that read-out and setting: then `CCn1c(C)c(C)c2cc(C(=O)Nc3cccc(Cl)c3)ccc21`, with “inactive”.
Take `Cc1sc(NC(=O)c2ccccc2)c(C(=O)NCCN(C)C)c1C`: the AC50 was 14.1 µM (active).
For `C[C@@]12CCC(=O)C=C1CC[C@@H]1[C@@H]2[C@H](O)C[C@]2(C)[C@@H]1CC[C@]2(O)C(=O)COC(=O)CCC(=O)O`, the AC50 entry was “inactive”.
With `O=C(N/N=C\c1cn(-c2ccccc2)nc1-c1ccccc1)c1ccc(Br)o1`, the AC50 result is “inactive”.
In the case of `CCOc1cc(C)ccc1OCc1nnc(SCC(=O)c2cccc([N+](=O)[O-])c2)n1CC`, the AC50 result was “inactive”.
For `Cc1ccc(S(=O)(=O)n2ccc(-c3cccc(OCc4c(F)cccc4Cl)c3)n2)cc1`, the AC50 result was “inactive”.
On to `COc1ccc(-c2nc3cnc(Nc4cccc(OC)c4)nc3n(CCC#N)c2=O)cc1`, for which the AC50 result was “inactive”.
Consider `CC1=CC(=O)C=CC1(C)C(Cl)(Cl)Cl` (stereo unspecified), for which the AC50 entry was “inactive”.
For `Cn1ncc(C#N)c1NC(=O)C1CC(c2ccc(Cl)cc2)=NO1` (stereo unspecified), the AC50 was 3.98 µM (active).
For `COCCn1c(C)cc(C2=NNC(=Nc3ccc(F)cc3)SC2)c1C`, the AC50 is 7.94 µM (active).
Consider `COC(=O)Nc1ccc2[nH]cc(CCNC(C)=O)c2c1`, for which the AC50 entry was “inactive”.
Take `COC(=O)C1CSC(C(=O)OC)N1C(=O)Nc1c(C)cccc1C` (stereo unspecified): the AC50 entry is “inactive”.
Take `O=C(OCn1ncc(Cl)c(Cl)c1=O)c1cccc(C(F)(F)F)c1`: the AC50 entry is “inactive”.
On to `COc1ccc(NC(=O)CN2CCN(CC(=O)Nc3ccccc3Cl)CC2)cc1`, for which the AC50 result is “inactive”.
The same measure, in the same setting: to `CCn1c2ccccc2c2cc(NC(=O)CSc3nnc(-c4ccc(OC)c(OC)c4)n3N)ccc21` belongs 14.1 µM (active).
On to `O=C(CCCn1c(=S)[nH]c2ccc(Br)cc2c1=O)NCC1CCCO1` (stereo unspecified), for which the AC50 entry was “inactive”.
Take `COc1ccc(C(=O)Nc2ccc(Cl)cn2)cc1Cl`: the AC50 is 3.55 µM (active).
Still for that read-out and setting: then `Cc1cccc(-n2nnc3cnn(C)c3c2=O)c1`, with “inactive”.
On to `O=C(Nc1ccc(Cl)cc1)OCCn1nnnc1C(c1ccccc1Cl)N1CCOCC1` (stereo unspecified), for which the AC50 is 15.8 µM (active).
Turning to `O=C(CSc1nc2ccccc2o1)Nc1nc2ccccc2s1`, the AC50 entry was “inactive”.
As to `CN(C)c1ccnc(-c2cccc(NS(C)(=O)=O)c2)n1`, the AC50 entry is “inactive”.
Still for that read-out and setting: to `CC1CCCN(CCCNC(=O)C2CC(=O)N(c3ccc(F)c(Cl)c3)C2)C1` (stereo unspecified) belongs 15.8 µM (active); to `CCOC(=O)c1cnc2ccc(C)cc2c1Sc1ccccc1C(=O)OC`, “inactive”; to `COc1cc([C@@H](O)CO)ccc1OS(=O)(=O)O`, “inactive”.
As to `Cc1ccc2c(c1)NCC(C(=O)NC1CCCCC1)O2` (stereo unspecified), the AC50 result is “inactive”.
For the compound `O=[N+]([O-])c1cc(Cl)cc2c1nc(NCCO)c1ccccc12`, the activity, negative = inhibition is -18% [at 11.4 µM] (inactive).
Turning to `O=C(c1ccco1)N1CCN(c2cc(=O)n(C3CCCCC3)c(=O)[nH]2)CC1`, the AC50 entry was “inactive”.
As to `CC(=O)[C@@H]1CC[C@@H]2[C@@H]3C[C@H](C)C4=CC(=O)CC[C@@]4(C)[C@H]3[C@H](O)C[C@]21C`, the AC50 result was “inactive”.
In the case of `Cc1c(CC(C)(C)C(=O)O)n(Cc2ccc(Cl)cc2)c2ccc(F)cc12`, the AC50 result is “inactive”.
Take `COc1ccc(C2=NOC(C(=O)Nc3ccc(C(C)=O)cc3)C2)cc1OC` (stereo unspecified): the AC50 entry was “inactive”.
For `CN(C)C(=O)c1ccc(-c2nc(Nc3ccccc3)c3ccccc3n2)cc1`, the AC50 entry is “inactive”.
With `Oc1cc2c(cc1O)CN(C(=S)NCCc1ccc(Cl)cc1)CCC2`, the AC50 is 12.6 µM (active).
Regarding `Nc1ccccc1C#Cc1ccccc1`, the AC50 entry was “inactive”.
Regarding `O=C(NC1CCCCC1)c1sc(=S)n2c1[nH]c(=O)c1ccccc12`, the AC50 result is “inactive”.
Regarding `CC(C)/C(=N/[N+](C)(C)C)c1ccccc1`, the activity, negative = inhibition was 6.75% [at 11.4 µM] (inactive).
For `O=C1C2=C(Nc3cc([N+](=O)[O-])ccc3N2)O[C@@H]1c1ccc([C@H]2OC3=C(Nc4ccc([N+](=O)[O-])cc4N3)C2=O)cc1`, the activity, negative = inhibition was -7.54% [at 11.4 µM] (inactive).
For the compound `C#CCSc1nnc(-c2sc(-c3ccccc3)nc2C)n1C`, the AC50 was 6.31 µM (active).
The same measure, in the same setting: then `COC(=O)c1cnn(C(=O)c2ccccc2Br)c1N`, with “inactive”.
As to `COc1cccc(CSCC(=O)O)c1`, the activity, negative = inhibition is 14.7% [at 11.4 µM] (inactive).
Regarding `Cc1ccc(C(=O)NCC2CCCO2)cc1N1CCCC1=O` (stereo unspecified), the AC50 result is “inactive”.
Same read-out and setting: then `O=C(c1coc2ccccc2c1=O)N1CCN(c2cccc(C(F)(F)F)c2)CC1`, with “inactive”; and `O=[N+]([O-])c1cccc(-c2nc(-c3cccs3)c(-c3cccs3)[nH]2)c1`, with 15.8 µM (active); and `COCCn1c(=O)cnc2cnc(Nc3cccc(OC)c3)nc21`, with “inactive”.
On the same count and under the same terms, to `N[C@H](C(=O)O)c1ccc(C(=O)O)cc1` belongs “inactive”; to `COC(=O)CSc1cc(C(F)(F)F)nc(-c2ccccn2)n1`, “inactive”.
Consider `O=S(=O)(O)c1ccc(-c2nnc(-c3ccccn3)nc2-c2ccc(S(=O)(=O)O)o2)o1`, for which the activity, negative = inhibition is 16.6% [at 11.4 µM] (inactive).
For the compound `O=c1c(-c2ccccc2)nc2cnc(N3CCNCC3)nc2n1Cc1ccc(F)cc1`, the AC50 entry was “inactive”.
Turning to `CCOC(=O)c1c(C)oc2c1cc(O)c1ccccc12`, the AC50 result was “inactive”.
As to `Cc1ccc(-c2csc3ncnc(NCCN4CCOCC4)c23)cc1`, the half-maximal activity concentration (AC50) is 2.82 µM (active).
The same measure, in the same setting: to `CC(=O)Nc1nonc1NC(=O)c1ccc(C(C)(C)C)cc1` belongs 10 µM (active); to `C[C@@]12CC[C@@H]3c4ccc(O)cc4CC[C@H]3[C@H]1CC[C@H]2O`, “inactive”.
For the compound `CC1(C)CC(=O)C(C=NCCN2CCN(C(=S)Nc3ccc(F)cc3)CC2)=C(O)C1`, the AC50 result is “inactive”.
For the compound `CCn1c2ccccc2c2cc(N=C3SC(CC(=O)Nc4ccccc4OC)C(=O)N3C)ccc21` (stereo unspecified), the AC50 result was “inactive”.
On to `CCCCCCCCCCCCCCC/C=C\[C@H](O)[C@@H](NC(=O)CCCCCCCCCCCCC)OC` (tested in a mixture with another compound), for which the AC50 entry was “inactive”.
The same measure, in the same setting: to `NC(=O)CN1CCN(c2nc(-c3ccc(F)cc3)cs2)CC1` belongs “inactive”.
Take `CCCCNC(=O)CN1C(=O)NC2(CCCc3ccccc32)C1=O` (stereo unspecified): the AC50 entry was “inactive”.
Take `O=C(N/C(=C\c1cccs1)C(=O)N1CCCCCC1)c1ccccc1`: the AC50 result was “inactive”.
On to `CCCCSc1nc(C)cc(NC(=S)Nc2ccc(OC)cc2)n1`, for which the AC50 entry is “inactive”.
As for `N#CCCn1c(=O)c(CCc2ccccc2)nc2cnc(OCc3ccccc3)nc21`, the AC50 entry was “inactive”.
Regarding `COc1cc(OC)c2c(c1)C(=O)c1cc(OC)cc(OC)c1C2=O`, the AC50 result is “inactive”.
For `CCOc1ccc(-c2nnc3n2N=C(c2ccc(OC)cc2)CS3)cc1`, the AC50 entry is “inactive”.
Turning to `CC(C)Sc1cc(N2CCOCC2)nc(-c2ccc(Cl)cc2)n1`, the AC50 result is “inactive”.
For `COc1ccc(-n2c(=O)c(-c3cccc(F)c3)nc3cncnc32)cc1`, the AC50 result was “inactive”.
As for `CCOC(=O)N/N=C1/C[C@@H](O)[C@@H](O)[C@@H]2[C@@H]3C(=O)N(Cc4ccc5c(c4)OCO5)C(=O)[C@H]3CC[C@@H]12`, the activity, negative = inhibition is 6.47% [at 11.4 µM] (inactive).
Consider `COC(=O)C1CCN(CC(=O)Nc2sc3c(c2C#N)CCC3)CC1`, for which the AC50 is 1.12 µM (active).
Consider `COc1ccc2oc(-c3ccc(C)c(NC(=O)CSc4ccc(Cl)cc4)c3)nc2c1`, for which the AC50 was 2.51 µM (active).
For the compound `O=c1c(-c2ccc(F)c(F)c2)nc2cncnc2n1Cc1ccccc1Cl`, the AC50 result was “inactive”.
For the compound `CCNc1ncc2nc(-c3cc(F)cc(F)c3)c(=O)n(Cc3cccs3)c2n1`, the AC50 entry was “inactive”.
For the compound `Cc1cc2nc([C@H](C)C(=O)c3ccc(Cl)cc3)c(=O)[nH]c2cc1C`, the activity, negative = inhibition is -4.99% [at 11.4 µM] (inactive).
Regarding `Cc1ccc(NNS(=O)(=O)c2ccc(C)cc2)cc1`, the AC50 is 5.62 µM (active).
Still for that read-out and setting: then `CC1=C(CC(=O)O)c2cc(F)ccc2/C1=C\c1ccc(S(C)=O)cc1` (stereo unspecified), with “inactive”; and `Cc1cccc(-n2c(=O)c3c(n4cnnc24)-c2ccccc2CC32CCCCC2)c1`, with “inactive”.
With `Cc1ccc(NC(=O)c2cc(Cl)nc3ccccc23)cc1`, the AC50 was 0.178 µM (active).
For the compound `O=C(O)c1cccnc1SCC(=O)N1CCCCCC1`, the AC50 result was “inactive”.
`Cc1ccc2nc(SCC(=O)Nc3nnc(SCC(N)=O)s3)[nH]c2c1`: the AC50 result is “inactive”.
Still for that read-out and setting: then `CCCCSc1nc(C)cc(C)c1S(=O)(=O)c1ccccc1C`, with “inactive”; and `CCS(=O)(=O)N1CCC(C(=O)NCCCN2CCCC2)CC1`, with “inactive”; and `Cc1cc2c(cc1C)-c1nnc(-c3ccc4ccccc4n3)n1C(C)(C)C2`, with “inactive”.
In the case of `COc1ccc(CNc2ncnc3ccc(-c4c(C)noc4C)cc23)c(OC)c1`, the concentration at half-maximal activity (AC50) was 15.8 µM (active).
With `O=C1C[C@@H](O)[C@@H](O)[C@H]2[C@@H]3C(=O)N(Cc4ccccc4)C(=O)[C@@H]3CC[C@H]12`, the activity, negative = inhibition is -0.874% [at 11.4 µM] (inactive) and 9.9% [at 11.4 µM] (inactive).
Consider `CCC1CC2CC(NC(C)=O)C1C2` (stereo unspecified), for which the AC50 result was “inactive”.
For `CSC1=N/C(=C\c2ccc(C)cc2)C(=O)S1`, the AC50 result is “inactive”.
For `COc1ccc(-c2c[n+]3c4n2CCCCC4=C(c2ccccc2)C3)cc1`, the AC50 is 1.78 µM (active).
Take `Cc1cc(NC(=O)c2nn(C)c(C)c2[N+](=O)[O-])no1`: the AC50 result is “inactive”.
As to `O=C(c1cnccn1)N1CCC2(CCCN(C(c3ccccc3)c3ccccc3)C2)CC1`, the AC50 was 10 µM (active).
Take `COc1cc([C@H](O)CO)ccc1O`: the AC50 result is “inactive”.
Turning to `C[C@H](N)CCCC(C)(C)O`, the AC50 entry is “inactive”.
In the case of `Cc1nnc(-c2cnn(-c3ccccc3)c2N)n1Cc1ccc(F)cc1`, the AC50 result is “inactive”.
Regarding `O=S(=O)(/N=C(/Nc1ccccn1)c1ccccc1)c1ccccc1`, the AC50 entry is “inactive”.
